The list is not random: actives were taken first. Their share in the collection is about 4.7%.
TRHR agonist: qHTS for Small Molecule Agonists and Allosteric Enhancers of Human TRH Receptor: Primary Screen for Agonists | Thyrotropin-releasing hormone receptor (Homo sapiens), P34981 | TRHR cells, calcium flux fluo-8, FDSS agonist mode | activation, % at 2 µM | hit rate 0.18% among 360,000 | AID 493084, 2011; note: 0% is about no effect
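Read-out: compound-evoked intracellular calcium rise in TRHR cells, fluo-8 dye, kinetic FDSS fluorescence at 1 s/cycle following a 10-cycle baseline. Cells cultured overnight before dye loading (30 min–1.5 h, RT).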
TRHR PAM: qHTS for Small Molecule Agonists and Allosteric Enhancers of Human TRH Receptor: Primary Screen for Enhancers | Thyrotropin-releasing hormone receptor (Homo sapiens), P34981 | TRHR cells, fluo-8 calcium fluorescence, EC20 TRH enhancement | enhancement, % at 2 µM | hit rate 0.66% among 360,000 | AID 493056, 2011; in the data active = enhancement above about 30%; note: 0% is about no effect
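Enhancer read-out: after compound pinning and an initial kinetic agonist-mode read, an EC20 of TRH (10 nM final) was injected and fluo-8 calcium signal (Ex 480/Em 530) followed at 1 s/cycle for 100 cycles in TRHR-expressing cells.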
D1 antag: Antagonist of Human D 1 Dopamine Receptor: qHTS. AID 504652, 2011. HEK293 TREx D1 cells, calcium flux, dopamine EC80; stronger effect = lower value. D(1A) dopamine receptor (Homo sapiens), P21728. hit rate 3.2% among 360,000. activity change, negative = inhibition, % at 10 µM; in the data active = activity change below about -30%; note: % is set by controls: 0 for no effect and ±100 for the full control effect
Target sequence (P21728 whole entry, looked up): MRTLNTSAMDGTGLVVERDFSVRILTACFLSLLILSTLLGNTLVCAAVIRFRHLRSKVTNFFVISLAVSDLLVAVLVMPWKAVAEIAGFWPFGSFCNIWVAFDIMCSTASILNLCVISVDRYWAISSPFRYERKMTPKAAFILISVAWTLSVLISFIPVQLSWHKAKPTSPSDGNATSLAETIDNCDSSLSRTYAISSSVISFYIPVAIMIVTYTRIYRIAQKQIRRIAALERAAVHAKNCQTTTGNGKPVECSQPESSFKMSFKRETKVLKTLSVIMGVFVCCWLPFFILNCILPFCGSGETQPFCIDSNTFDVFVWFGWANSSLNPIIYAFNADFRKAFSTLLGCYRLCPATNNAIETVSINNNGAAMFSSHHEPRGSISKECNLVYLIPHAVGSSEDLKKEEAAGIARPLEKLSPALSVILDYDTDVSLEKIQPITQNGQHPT
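Using tetracycline-induced force-coupled D1 Hek293 cells and a calcium dye, signals were followed for 180 s after compound, then for 180 s after EC80 dopamine, to detect inhibitors.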
D1 agonist: Allosteric Agonists of the Human D1 Dopamine Receptor: qHTS. HEK293 T-REx D1 cells, calcium flux, agonist mode. hit rate 1% among 360,000. D(1A) dopamine receptor (Homo sapiens), P21728. AID 504660, 2011. activation, % at 2 µM; note: 0% is about no effect
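Inducible HEK293 T-REx D1 cells, force-coupled to calcium signalling, were plated at 4000 cells/well with tetracycline and held overnight at 30 C. After no-wash calcium dye loading, compound-evoked calcium rise over 180 s flagged agonists.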
D1 PAM: Potentiators of Human D1 Dopamine Receptor: qHTS; HEK293 TREx D1 cells, calcium flux, dopamine EC20 potentiation; potentiation, % at 10 µM; hit rate 0.036% among 360,000; AID 504651, 2011; in the data active = potentiation above about 30%; note: 0% is about no effect
Numbers without * were called inactive; nt = not tested or not shown. Cut-off read from the data, not from the text of the source, unless noted: active = activation above about 30%; inactive = the rest.

SMILES | TRHR agonist | TRHR PAM | D1 antag | D1 agonist | D1 PAM
O=C(CCSc1ccc(Cl)cc1)c1ccco1 | -1 | -2 | -9 | 2 | -6
CN(C)S(=O)(=O)c1cccc(NC(=S)N/N=C/c2cc(Br)ccc2O)c1 | 0 | 8 | -11 | 47* | -18
CCCc1cc(-c2[nH]ncc2-c2ccc3c(c2)OCCCO3)c(O)cc1OC | 0 | -6 | -27 | 37* | -1
COc1ccc(C(=O)Oc2cccnc2)cc1 | 0 | 4 | -32* | 1 | -5
CNS(=O)(=O)c1cn(CC(=O)Nc2ccc(C(C)=O)cc2)cc1S(=O)(=O)NC | 0 | 2 | -5 | 1 | -1
CC(C)(C)c1ccc(C(=O)CCCSC2=C(C#N)C(c3ccco3)C3=C(CCCC3=O)N2)cc1 (stereo not given) | 0 | 1 | -10 | 6 | -3
O=S(=O)(NC1CCCCC1N1CCC(O)CC1)c1ccccc1 (stereo not given) | 0 | -6 | -2 | 2 | -5
CC(C)c1ccc(NS(=O)(=O)c2ccc3[nH]cc(C(=O)NCC4CCCO4)c(=O)c3c2)cc1 (stereo not given) | 0 | 8 | 14 | 15 | -1
Cc1ccc(CS/C(Nc2ccccc2C)=C(\C#N)C(=O)NCc2ccco2)c(C)c1 | 0 | 17 | -24 | 30* | -4
COc1ccc(C(=O)N2CC(=O)Nc3ccc(C)cc3C2c2ccccc2)c(OC)c1 (stereo not given) | 0 | 3 | -45* | 4 | 1
COc1ccc(OCC(=O)NCCS(=O)(=O)N2CCN(c3cccc(Cl)c3)CC2)cc1 | 0 | 0 | -7 | 6 | -3
CCc1nn2c(=O)cc(COC(=O)C(CC)c3ccccc3)nc2s1 (stereo not given) | 0 | 3 | -19 | 4 | -6
CCN(CC)CCC(c1ccc(OC)cc1)c1c(O)cc(OC)cc1OC (stereo not given) | 0 | -3 | -32* | 8 | -10
CNc1nc(-c2ccc3c(c2)CCN3C(=O)c2ccc(F)cc2)cs1 | 0 | -2 | -38* | 9 | -10
COc1cc(OC)cc(-c2nc3n(n2)C(c2ccccc2F)C(C(=O)Nc2cccnc2)=C(C)N3)c1 (stereo not given) | 1 | 6 | 2 | 2 | -2
c1coc(CNc2nc(N3CCCCC3)nc3ccccc23)c1 | -1 | 1 | -32* | 19 | -20
Cc1ccccc1Nc1nc(N)nc(COC(=O)c2ccc(O)cc2)n1 | 2 | 5 | -43* | 17 | -10
CN1CCN(c2ccc(NC(=O)c3ccc(-c4ccc(Cl)cc4)o3)cc2)CC1 | 0 | 0 | -72* | 21 | -2
CC(=O)c1ccc(OCC(O)CN2CCOCC2)cc1 (stereo not given) | -1 | 3 | -35* | 1 | -3
CS(=O)(=O)N1CCN(C(=O)c2ccc(Br)s2)CC1 | 0 | 0 | -32* | -2 | -4
CCN(Cc1cnn(C)c1)C(=O)c1ccc(OC2CCN(S(=O)(=O)N(C)C)CC2)cc1 | -2 | 9 | -42* | 9 | -5
CCCN(CCC)CCCNC(=S)Nc1ccc2nc3n(c(=O)c2c1)CCCCC3 | 0 | 2 | -30* | 0 | -10
CC(=O)Nc1ccc(Sc2ccccc2C(=O)Nc2ccc(F)cc2)cn1 | 4 | 1 | -8 | 46* | 2
Cc1[nH][nH]c(=O)c1C(c1ccc(-c2cccc(Cl)c2)o1)c1c(C)[nH][nH]c1=O | 0 | -2 | 9 | 0 | -4
CC1CCCCC1NC(=O)C1CCC(CNS(=O)(=O)c2ccccc2)CC1 (stereo not given) | -1 | 14 | 14 | -2 | 2
CCOC(=O)C1CCC(CN(Cc2c(Cl)cccc2Cl)S(=O)(=O)c2ccc(Cl)cc2)CC1 (stereo not given) | 1 | 2 | 11 | 5 | -2
Cc1c(C(=O)N(C)C)sc2c1c(=O)n(-c1ccc(F)cc1)c(=O)n2Cc1ccccc1C#N | 0 | 2 | -3 | 4 | -2
COCCOc1cc(NC(=O)CS(=O)CC(=O)N(C)C)c(Cl)cc1Cl (stereo not given) | 0 | -5 | 17 | 3 | 1
O=C1CC[C@H](OCc2ccccc2)CCN1[C@H](CSc1ccccc1)Cc1ccccc1 | 1 | -9 | 1 | 10 | 3

High-throughput results: PubChem, National Center for Advancing Translational Sciences (NCATS)
